The values below come from ChEMBL document CHEMBL2218924, “A broad activity screen in support of a chemogenomic map for kinase signalling research and drug discovery” (Biochem J, 2013).

The target in experiment [1] is T1, Ephrin type-B receptor 1 (Homo sapiens) (UniProt P54762).
T1 sequence (whole entry): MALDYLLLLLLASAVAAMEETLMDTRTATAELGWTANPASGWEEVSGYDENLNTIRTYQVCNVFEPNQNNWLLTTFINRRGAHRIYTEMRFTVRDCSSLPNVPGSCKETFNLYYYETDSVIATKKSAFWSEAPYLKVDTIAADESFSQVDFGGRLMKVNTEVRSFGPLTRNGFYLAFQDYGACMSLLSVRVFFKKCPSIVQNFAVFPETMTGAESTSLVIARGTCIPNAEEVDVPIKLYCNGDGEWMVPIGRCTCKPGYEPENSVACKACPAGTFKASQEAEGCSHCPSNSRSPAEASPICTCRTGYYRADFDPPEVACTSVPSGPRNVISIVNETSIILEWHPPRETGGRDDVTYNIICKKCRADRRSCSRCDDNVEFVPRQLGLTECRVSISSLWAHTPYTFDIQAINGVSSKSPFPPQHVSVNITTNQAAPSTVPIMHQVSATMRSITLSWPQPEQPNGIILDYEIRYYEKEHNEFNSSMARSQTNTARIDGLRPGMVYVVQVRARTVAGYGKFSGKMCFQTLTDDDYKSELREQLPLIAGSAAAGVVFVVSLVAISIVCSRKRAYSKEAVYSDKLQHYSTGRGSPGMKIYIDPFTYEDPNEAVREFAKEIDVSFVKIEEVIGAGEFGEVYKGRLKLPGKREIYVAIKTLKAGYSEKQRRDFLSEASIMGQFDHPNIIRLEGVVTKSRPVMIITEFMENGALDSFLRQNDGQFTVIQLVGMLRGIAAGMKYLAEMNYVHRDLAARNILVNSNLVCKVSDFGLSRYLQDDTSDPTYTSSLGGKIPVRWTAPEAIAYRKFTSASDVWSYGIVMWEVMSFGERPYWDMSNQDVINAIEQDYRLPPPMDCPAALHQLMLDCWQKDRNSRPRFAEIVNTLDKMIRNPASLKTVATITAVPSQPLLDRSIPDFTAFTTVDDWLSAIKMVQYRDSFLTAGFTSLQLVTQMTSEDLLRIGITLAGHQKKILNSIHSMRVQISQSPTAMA
The following applies: at 10 µM.

Experiment [2] addresses T2, Ephrin type-B receptor 2 (Homo sapiens) (UniProt P29323).
T2 sequence (whole entry): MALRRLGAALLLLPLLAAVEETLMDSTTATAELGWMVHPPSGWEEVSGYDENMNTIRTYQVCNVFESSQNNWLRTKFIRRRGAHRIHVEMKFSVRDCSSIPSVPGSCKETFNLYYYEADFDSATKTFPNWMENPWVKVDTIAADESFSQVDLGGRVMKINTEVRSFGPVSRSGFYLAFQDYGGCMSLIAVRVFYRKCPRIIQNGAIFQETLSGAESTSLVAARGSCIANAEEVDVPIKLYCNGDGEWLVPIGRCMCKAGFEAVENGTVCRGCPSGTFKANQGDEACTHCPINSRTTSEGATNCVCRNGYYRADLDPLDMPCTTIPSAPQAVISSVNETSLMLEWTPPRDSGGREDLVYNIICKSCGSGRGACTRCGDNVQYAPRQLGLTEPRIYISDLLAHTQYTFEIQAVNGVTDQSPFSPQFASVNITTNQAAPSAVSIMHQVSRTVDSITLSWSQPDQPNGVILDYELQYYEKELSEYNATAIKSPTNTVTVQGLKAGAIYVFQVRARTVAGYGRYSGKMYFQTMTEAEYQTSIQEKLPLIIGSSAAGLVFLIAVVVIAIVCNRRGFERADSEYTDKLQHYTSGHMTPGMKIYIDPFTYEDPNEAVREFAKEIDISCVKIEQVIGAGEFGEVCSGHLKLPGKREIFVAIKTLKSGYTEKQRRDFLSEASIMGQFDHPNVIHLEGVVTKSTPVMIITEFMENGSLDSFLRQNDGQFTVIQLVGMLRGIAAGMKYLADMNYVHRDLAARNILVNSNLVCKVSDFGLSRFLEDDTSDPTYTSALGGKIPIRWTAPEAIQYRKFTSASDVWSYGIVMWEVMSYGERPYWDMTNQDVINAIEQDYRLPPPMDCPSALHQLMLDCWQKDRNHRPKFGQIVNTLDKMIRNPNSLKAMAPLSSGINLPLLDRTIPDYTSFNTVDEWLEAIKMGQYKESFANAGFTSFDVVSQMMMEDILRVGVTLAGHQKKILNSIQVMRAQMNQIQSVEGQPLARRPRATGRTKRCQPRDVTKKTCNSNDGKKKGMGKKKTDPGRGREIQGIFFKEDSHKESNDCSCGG
The following applies: at 1 µM.

For experiment [3], the target named is T2, Ephrin type-B receptor 2 (Homo sapiens). The conditions noted are these: at 10 µM.
Experiment [4] has as its target T3, Ephrin type-B receptor 3 (Homo sapiens) (UniProt P54753).
T3 sequence (whole entry): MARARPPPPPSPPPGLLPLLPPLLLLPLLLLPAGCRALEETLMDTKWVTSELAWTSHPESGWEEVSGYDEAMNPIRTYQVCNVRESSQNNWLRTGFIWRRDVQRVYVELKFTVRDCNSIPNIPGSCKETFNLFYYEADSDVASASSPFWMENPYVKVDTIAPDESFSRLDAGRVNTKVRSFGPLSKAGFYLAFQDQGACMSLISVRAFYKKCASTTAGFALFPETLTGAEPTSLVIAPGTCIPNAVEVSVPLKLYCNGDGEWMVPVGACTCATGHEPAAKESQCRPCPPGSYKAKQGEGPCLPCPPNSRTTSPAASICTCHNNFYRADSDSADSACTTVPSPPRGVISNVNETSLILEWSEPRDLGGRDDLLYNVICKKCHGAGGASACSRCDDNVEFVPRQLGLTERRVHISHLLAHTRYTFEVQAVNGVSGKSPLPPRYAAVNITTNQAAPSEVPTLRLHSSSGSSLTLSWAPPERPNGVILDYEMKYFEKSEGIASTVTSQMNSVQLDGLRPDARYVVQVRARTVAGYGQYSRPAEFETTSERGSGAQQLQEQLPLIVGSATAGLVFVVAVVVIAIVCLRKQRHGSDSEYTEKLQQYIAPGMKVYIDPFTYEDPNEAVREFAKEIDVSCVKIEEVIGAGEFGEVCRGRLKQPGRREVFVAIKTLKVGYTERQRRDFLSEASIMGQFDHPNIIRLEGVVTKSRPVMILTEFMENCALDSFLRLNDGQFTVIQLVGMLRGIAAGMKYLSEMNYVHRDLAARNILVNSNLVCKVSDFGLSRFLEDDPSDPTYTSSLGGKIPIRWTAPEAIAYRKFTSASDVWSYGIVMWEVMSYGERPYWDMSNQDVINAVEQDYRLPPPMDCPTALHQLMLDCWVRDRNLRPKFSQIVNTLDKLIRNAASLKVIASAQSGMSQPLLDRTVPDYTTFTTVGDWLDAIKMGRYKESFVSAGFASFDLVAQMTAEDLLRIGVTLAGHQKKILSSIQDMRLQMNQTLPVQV
The following applies: at 1 µM.

Experiment [5] concerns the target T3, Ephrin type-B receptor 3 (Homo sapiens). The following applies: at 10 µM.
In experiment [6] the target is T4, Ephrin type-B receptor 4 (Homo sapiens) (UniProt P54760).
T4 sequence (whole entry): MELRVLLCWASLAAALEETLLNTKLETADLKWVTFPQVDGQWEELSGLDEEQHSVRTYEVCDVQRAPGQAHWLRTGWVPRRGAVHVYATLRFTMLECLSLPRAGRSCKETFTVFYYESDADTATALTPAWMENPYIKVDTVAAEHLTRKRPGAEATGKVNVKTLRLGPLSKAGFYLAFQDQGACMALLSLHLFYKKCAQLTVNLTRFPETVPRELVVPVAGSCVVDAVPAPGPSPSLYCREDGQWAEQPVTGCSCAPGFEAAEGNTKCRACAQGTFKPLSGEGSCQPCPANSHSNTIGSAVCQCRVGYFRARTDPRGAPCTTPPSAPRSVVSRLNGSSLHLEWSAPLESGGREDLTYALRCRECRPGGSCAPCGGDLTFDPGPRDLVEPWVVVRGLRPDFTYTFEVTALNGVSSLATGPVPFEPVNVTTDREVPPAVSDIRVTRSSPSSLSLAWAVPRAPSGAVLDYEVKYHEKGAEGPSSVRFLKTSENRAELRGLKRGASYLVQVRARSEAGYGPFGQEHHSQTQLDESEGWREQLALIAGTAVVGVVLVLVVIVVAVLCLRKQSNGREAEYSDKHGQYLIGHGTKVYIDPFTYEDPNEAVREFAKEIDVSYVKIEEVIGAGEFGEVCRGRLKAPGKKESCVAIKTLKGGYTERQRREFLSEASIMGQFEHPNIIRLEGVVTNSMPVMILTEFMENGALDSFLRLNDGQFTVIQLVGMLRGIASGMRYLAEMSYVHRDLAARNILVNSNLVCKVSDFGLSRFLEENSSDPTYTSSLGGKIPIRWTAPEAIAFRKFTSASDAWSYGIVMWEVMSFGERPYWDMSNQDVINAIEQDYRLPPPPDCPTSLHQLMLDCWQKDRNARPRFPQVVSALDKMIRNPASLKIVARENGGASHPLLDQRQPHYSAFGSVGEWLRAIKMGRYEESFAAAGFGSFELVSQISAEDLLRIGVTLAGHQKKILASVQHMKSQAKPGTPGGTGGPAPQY
The conditions noted are these: at 1 µM.

Experiment [7] addresses T4, Ephrin type-B receptor 4 (Homo sapiens). The following applies: at 10 µM.
The target of experiment [8] is Receptor tyrosine-protein kinase erbB-4 (Homo sapiens) (UniProt Q15303). The conditions noted are these: at 1 µM.
Receptor tyrosine-protein kinase erbB-4 (Homo sapiens), sequence (Q15303 whole entry): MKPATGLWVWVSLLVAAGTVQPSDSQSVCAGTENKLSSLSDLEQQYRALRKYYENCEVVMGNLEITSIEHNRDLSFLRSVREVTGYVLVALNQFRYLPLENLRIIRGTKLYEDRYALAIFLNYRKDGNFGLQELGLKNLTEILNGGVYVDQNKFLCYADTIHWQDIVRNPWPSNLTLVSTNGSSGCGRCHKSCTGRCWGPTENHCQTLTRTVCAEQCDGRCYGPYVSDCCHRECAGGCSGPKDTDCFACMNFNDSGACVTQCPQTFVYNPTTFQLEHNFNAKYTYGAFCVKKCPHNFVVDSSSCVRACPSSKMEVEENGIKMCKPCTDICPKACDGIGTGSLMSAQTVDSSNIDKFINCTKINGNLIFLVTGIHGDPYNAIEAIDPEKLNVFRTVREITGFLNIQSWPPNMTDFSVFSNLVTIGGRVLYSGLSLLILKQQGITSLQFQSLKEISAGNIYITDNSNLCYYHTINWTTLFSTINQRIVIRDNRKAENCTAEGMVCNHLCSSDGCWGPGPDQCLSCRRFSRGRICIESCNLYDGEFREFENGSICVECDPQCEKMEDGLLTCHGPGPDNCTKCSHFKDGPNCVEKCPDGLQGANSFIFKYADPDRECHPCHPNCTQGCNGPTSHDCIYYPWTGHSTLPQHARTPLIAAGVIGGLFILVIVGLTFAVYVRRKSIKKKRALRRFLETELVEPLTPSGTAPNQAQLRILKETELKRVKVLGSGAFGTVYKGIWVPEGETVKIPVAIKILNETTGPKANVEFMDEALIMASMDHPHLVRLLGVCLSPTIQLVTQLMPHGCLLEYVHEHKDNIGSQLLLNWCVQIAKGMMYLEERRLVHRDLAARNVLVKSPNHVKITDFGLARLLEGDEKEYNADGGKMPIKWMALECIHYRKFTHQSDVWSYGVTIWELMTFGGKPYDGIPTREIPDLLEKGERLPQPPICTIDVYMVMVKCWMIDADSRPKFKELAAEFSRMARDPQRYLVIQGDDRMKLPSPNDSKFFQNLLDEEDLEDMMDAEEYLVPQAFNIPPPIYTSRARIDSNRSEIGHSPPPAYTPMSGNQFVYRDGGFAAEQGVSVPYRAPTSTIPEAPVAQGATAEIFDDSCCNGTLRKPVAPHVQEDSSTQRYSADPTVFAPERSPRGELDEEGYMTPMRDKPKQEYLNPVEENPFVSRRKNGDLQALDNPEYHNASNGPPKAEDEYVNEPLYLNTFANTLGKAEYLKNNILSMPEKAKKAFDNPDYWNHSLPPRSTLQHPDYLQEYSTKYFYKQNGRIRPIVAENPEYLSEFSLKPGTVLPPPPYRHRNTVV
Experiment [9] has the same target. The following applies: at 10 µM.
Experiment [10] deals with Focal adhesion kinase 1 (Homo sapiens) (UniProt Q05397). The following applies: at 1 µM.
Focal adhesion kinase 1 (Homo sapiens), sequence (Q05397 2-1052 limits assumed): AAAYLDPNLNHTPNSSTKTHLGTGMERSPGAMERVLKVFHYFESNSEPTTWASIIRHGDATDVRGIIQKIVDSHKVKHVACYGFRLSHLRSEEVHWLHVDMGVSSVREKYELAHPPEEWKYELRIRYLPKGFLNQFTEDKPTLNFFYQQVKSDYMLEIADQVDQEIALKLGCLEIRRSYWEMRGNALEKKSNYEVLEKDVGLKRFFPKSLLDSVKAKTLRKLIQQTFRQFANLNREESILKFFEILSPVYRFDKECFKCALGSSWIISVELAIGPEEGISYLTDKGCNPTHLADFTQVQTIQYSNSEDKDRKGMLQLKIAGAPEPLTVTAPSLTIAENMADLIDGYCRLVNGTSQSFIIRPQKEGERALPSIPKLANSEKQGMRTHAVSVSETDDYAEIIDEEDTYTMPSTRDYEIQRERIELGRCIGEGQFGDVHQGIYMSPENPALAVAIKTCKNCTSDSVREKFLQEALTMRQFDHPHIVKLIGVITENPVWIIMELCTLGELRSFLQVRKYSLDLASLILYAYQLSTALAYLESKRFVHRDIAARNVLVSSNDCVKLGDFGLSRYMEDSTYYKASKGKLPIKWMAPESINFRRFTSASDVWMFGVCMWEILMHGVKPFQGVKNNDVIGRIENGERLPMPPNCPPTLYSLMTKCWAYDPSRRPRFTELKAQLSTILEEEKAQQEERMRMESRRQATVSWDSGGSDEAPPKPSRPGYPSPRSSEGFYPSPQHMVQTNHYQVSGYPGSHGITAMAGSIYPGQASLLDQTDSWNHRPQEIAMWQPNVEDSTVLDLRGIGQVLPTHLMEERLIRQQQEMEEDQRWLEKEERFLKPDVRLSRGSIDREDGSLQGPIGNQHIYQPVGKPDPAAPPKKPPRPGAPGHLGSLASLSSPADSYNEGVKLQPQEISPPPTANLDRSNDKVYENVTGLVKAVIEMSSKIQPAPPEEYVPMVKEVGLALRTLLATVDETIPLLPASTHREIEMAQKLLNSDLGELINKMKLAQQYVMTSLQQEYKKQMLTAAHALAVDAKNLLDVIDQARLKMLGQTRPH

Regarding `O=C(Nc1cccc(Nc2cc(Nc3cccc(C(F)(F)F)c3)ncn2)c1)C1CC1`, the residual activity (in general, the signal under treatment as a percentage of the control signal) was 69% in [1]; 101% in [2]; 99% in experiment [3]; 90% (inactive) in [4]; 100% in experiment [5]; 97% in experiment [6]. Besides, the residual activity was 82% in [7], 71% in experiment [8], 88% in [9] and 130% in experiment [10].
